Rows were chosen to be rich in hits. Some 4.7% of all compounds tested hit in one or more screens of this group.
D1 potentiator: human D1 dopamine receptor positive modulation; P21728; HEK293 TREx D1 cells, calcium flux, dopamine EC20 potentiation; potentiation, % at 10 µM; 360,000 tested, 0.036% active; AID 504651; in the data active = potentiation above about 30%; note: 0% is about no effect
TRHR ag: TRH receptor (human) agonism | TRHR cells, calcium flux fluo-8, FDSS agonist mode | 360,000 tested, 0.18% active | activation, % at 2 µM; note: 0% is about no effect
Target sequence (P34981 whole entry, looked up): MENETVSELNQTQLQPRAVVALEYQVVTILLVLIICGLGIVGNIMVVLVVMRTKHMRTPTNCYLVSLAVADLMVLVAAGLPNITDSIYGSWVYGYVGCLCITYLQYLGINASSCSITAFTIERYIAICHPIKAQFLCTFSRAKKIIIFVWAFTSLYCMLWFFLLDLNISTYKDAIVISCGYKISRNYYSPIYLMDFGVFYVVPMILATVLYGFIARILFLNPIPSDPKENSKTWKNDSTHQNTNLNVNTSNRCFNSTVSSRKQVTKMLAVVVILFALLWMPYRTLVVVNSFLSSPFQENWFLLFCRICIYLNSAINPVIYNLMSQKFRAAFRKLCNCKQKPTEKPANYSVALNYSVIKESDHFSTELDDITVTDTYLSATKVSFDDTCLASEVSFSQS
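In this calcium-flux screen, cells bearing human TRHR are dye-loaded with fluo-8, baselined for 10 cycles, then exposed to library compounds; positive kinetic calcium responses during the agonist phase mark hits, with TRH as control.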
D1 antag: antagonists of human D1 dopamine receptor. HEK293 TREx D1 cells, calcium flux, dopamine EC80; active compounds read low. P21728. 360,000 tested, 3.2% active. AID 504652. activity change, negative = inhibition, % at 10 µM; in the data active = activity change below about -30%; note: % is set by controls: 0 for no effect and ±100 for the full control effect
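Inducible Hek293 Trex D1 cells (tetracycline, overnight, 30 C). Calcium dye 30–90 min RT. Antagonist mode: EC80 dopamine added after 180 s compound read.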
TRHR PAM: allosterically enhances the human TRH receptor; P34981; TRHR cells, fluo-8 calcium fluorescence, EC20 TRH enhancement; enhancement, % at 2 µM; 360,000 tested, 0.66% active; AID 493056; in the data active = enhancement above about 30%; note: 0% is about no effect
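TRHR-expressing cells loaded with fluo-8 calcium dye were read kinetically (ex 480/em 530) during compound addition, then stimulated with an EC20 of TRH (10 nM final). Enhancement of the Gq-mediated intracellular calcium response was scored.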
D1 agonist: activates the human D1 dopamine receptor; P21728; HEK293 T-REx D1 cells, calcium flux, agonist mode; activation, % at 2 µM; 360,000 tested, 1% active; AID 504660; note: 0% is about no effect
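Inducible HEK293 T-REx D1 cells, force-coupled to calcium signalling, were plated at 4000 cells/well with tetracycline and held overnight at 30 C. After no-wash calcium dye loading, compound-evoked calcium rise over 180 s flagged agonists.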
An asterisk follows results filed as active. Cut-off read from the data, not from the text of the source, unless noted: active = activation above about 30%; inactive = the rest.

CN(C)c1ccc(CNC(=O)C2CCN(S(=O)(=O)c3ccc4c(ccn4C)c3)CC2)cc1 was read as D1 potentiator 3.1, TRHR ag -0.2, D1 antag -9.6, TRHR PAM 3.4 and D1 agonist -0.5.
Screening COCCN(C(=O)COC(=O)C1=COCCO1)c1c(N)n(Cc2ccccc2)c(=O)[nH]c1=O returned D1 potentiator -13.6, TRHR ag 0.7, D1 antag -61.5*, TRHR PAM -6.1 and D1 agonist 2.7.
Screening CC1(c2ccc(Cl)cc2)NC(=O)N(CC(=O)N2CCc3ccccc3C2)C1=O (centres undefined) returned D1 potentiator 0.9, TRHR ag 3.5, D1 antag 27.8, TRHR PAM 5.1 and D1 agonist 31.8*.
COc1ccc(/C=N/NC(=O)CNC(=O)/C=C/c2ccco2)cc1OC was read as D1 potentiator -3.1, TRHR ag -0.7, D1 antag 15.2, TRHR PAM 6.7 and D1 agonist 1.1.
`COc1ccccc1CNC(=O)COc1ccccc1OC` gave D1 potentiator -2.4, TRHR ag -0.1, D1 antag 11.3, TRHR PAM -3.3 and D1 agonist 3.8.
CCOc1cc(C2C(C(=O)Nc3ccccc3)=C(C)Nc3ncnn32)cc(Br)c1O (centres undefined) was read as D1 potentiator -0.7, TRHR ag 1.3, D1 antag -13.8, TRHR PAM -2.5 and D1 agonist 2.4.
Screening COc1cc(/C=N/NC(=O)c2sc3ccccc3c2Cl)ccc1OC(=O)c1ccc([N+](=O)[O-])cc1 returned D1 potentiator -5.3, TRHR ag 0.6, D1 antag -37.7*, TRHR PAM -1.8 and D1 agonist 1.3.
For CCOc1ccc(CCNC(=O)c2cccc(-n3c(C)nc4cccnc43)c2)cc1 the results were D1 potentiator -2.4, TRHR ag -1.0, D1 antag -2.7, TRHR PAM 7.4 and D1 agonist 8.7.
Screening COc1ccc2c(Cl)c(-c3nnc(SCC(=O)c4ccccc4)n3C)sc2c1 returned D1 potentiator -4.8, TRHR ag 0.1, D1 antag -42.9*, TRHR PAM -4.7 and D1 agonist 3.5.
For CC(C)/C=N/Nc1nc(-c2ccc(Br)cc2)cs1 the results were D1 potentiator -2.1, TRHR ag 0.2, D1 antag -45.6*, TRHR PAM 2.1 and D1 agonist 0.2.
For Cc1ccc(S(=O)(=O)Nc2ccc3c(c2)nc(CN2CCCC2)n3C)cc1 the results were D1 potentiator -1.8, TRHR ag 1.4, D1 antag -14.3, TRHR PAM 14.2 and D1 agonist 49.4*.
Screening CC1CCN(C(=O)Cn2cc(SCC(=O)NCc3ccccc3Cl)c3ccccc32)CC1 returned D1 potentiator 3.5, TRHR ag 0.1, D1 antag 6.6, TRHR PAM -6.6 and D1 agonist 0.3.
COc1ccccc1CNC(=O)c1cnn(-c2ccc(F)cc2F)c1C1CCN(C(=O)OC(C)(C)C)CC1 was read as D1 potentiator -8.2, TRHR ag -1.0, D1 antag -59.2*, TRHR PAM -5.6 and D1 agonist 0.1.
Screening CCOc1ccccc1Nc1ncnc2c1cnn2-c1ccccc1 returned D1 potentiator -10.2, TRHR ag -1.4, D1 antag -12.5, TRHR PAM -4.8 and D1 agonist 0.0.
`COc1ccc(CCNC(=O)COC(=O)c2ccc(C)s2)cc1OC` gave D1 potentiator -11.8, TRHR ag -0.1, D1 antag -33.4*, TRHR PAM -1.8 and D1 agonist 6.9.
CN(C)C(CNc1ccc(C(F)(F)F)cn1)c1ccccc1 (centres undefined) was read as D1 potentiator -7.3, TRHR ag 2.4, D1 antag 3.0, TRHR PAM 10.3 and D1 agonist 8.0.
`CCOC(=O)C1=C(C)NC(SCC(N)=O)=C(C#N)C1c1cccs1` (centres undefined) gave D1 potentiator -5.0, TRHR ag -0.9, D1 antag 34.8, TRHR PAM 8.6 and D1 agonist 2.0.
For COc1ccc(NC(=O)c2nc3nc(C)cc(C(F)F)n3n2)c(C)c1 the results were D1 potentiator 0.5, TRHR ag 0.3, D1 antag 6.1, TRHR PAM -14.5 and D1 agonist -0.4.
`Cc1cccc(C(=O)Nc2ccc(N3CC=C(c4ccccc4C)CC3)c(C(=O)O)c2)c1` gave D1 potentiator -1.4, TRHR ag 0.0, D1 antag 29.3, TRHR PAM 13.7 and D1 agonist 1.4.
For N=C1/C(=C\c2ccc(-c3ccc(C(=O)O)cc3)o2)C(=O)N=C2SC=C(c3ccccc3)N12 the results were D1 potentiator -4.8, TRHR ag -0.2, D1 antag -16.0, TRHR PAM 4.1 and D1 agonist 37.7*.
CN(Cc1ccccc1)S(=O)(=O)c1ccc(NC(=O)c2cc(=O)c3ccccc3o2)cc1 was read as D1 potentiator -0.8, TRHR ag -0.1, D1 antag -6.0, TRHR PAM 6.0 and D1 agonist 3.4.
CCOc1ccccc1NC(=O)C1CCN(S(=O)(=O)c2c(C)noc2/C=C/c2ccc(C)cc2)CC1 was read as D1 potentiator -0.8, TRHR ag -0.1, D1 antag 1.0, TRHR PAM 0.1 and D1 agonist 4.2.
Screening CCc1ccc(NS(=O)(=O)c2ccc3c(c2)oc(=O)n3C)cc1 returned D1 potentiator -13.4, TRHR ag 1.0, D1 antag -33.6*, TRHR PAM -8.2 and D1 agonist 20.6.
Screening COc1ccc(S(=O)(=O)NCCc2sc(-c3cccc(F)c3)nc2C)cc1 returned D1 potentiator -4.8, TRHR ag -0.8, D1 antag -19.9, TRHR PAM -4.5 and D1 agonist 14.2.
Screening O=C(O)c1ccc(C(=O)Nc2cccc3cccnc23)cc1 returned D1 potentiator -7.7, TRHR ag -0.7, D1 antag 3.0, TRHR PAM -0.3 and D1 agonist 1.9.
COc1cc(/C=N/NC(=O)CNC(=O)/C=C/c2ccco2)cc(OC)c1OC was read as D1 potentiator -2.8, TRHR ag -0.3, D1 antag 1.9, TRHR PAM 30.5* and D1 agonist 2.6.
Screening Oc1ccc2nnc3c(Br)cnn3c2c1 returned D1 potentiator -2.3, TRHR ag 52.3*, D1 antag 1.3, TRHR PAM -6.2 and D1 agonist 171.0*.
For O=C1CC(c2ccsc2)c2ccc3ccccc3c2N1 (centres undefined) the results were D1 potentiator 3.0, TRHR ag -0.4, D1 antag 3.2, TRHR PAM 36.7* and D1 agonist 2.6.
For COc1ccc(-c2cn3cccnc3n2)cc1NC(=O)c1cc(C)cc(C)c1 the results were D1 potentiator 2.1, TRHR ag -0.3, D1 antag -87.4*, TRHR PAM -4.4 and D1 agonist -0.6.
CCOc1cccc(C(=O)Nc2ccc3[nH]ncc3c2)c1 was read as D1 potentiator -5.8, TRHR ag -0.3, D1 antag -31.7*, TRHR PAM -4.2 and D1 agonist -4.2.
COc1cc2c(cc1NS(=O)(=O)c1cccc(C#N)c1)n(C)c(=O)n2C was read as D1 potentiator -0.1, TRHR ag 0.0, D1 antag 7.4, TRHR PAM -2.9 and D1 agonist -1.3.

Source: PubChem
